Records with an inconclusive call do not appear. Where a call stands in place of a potency, no number is given. Calls of active or inactive are those of the source. The call rests on the fitted dose curve; in most records, active means well fitted inhibition curve with a large enough effect; inconclusive means small, poorly fitted or top-dose-only effect; inactive means flat fitted curve, though single readings scatter.
Legend:
[1] = target: Glutathione peroxidase 1 (Homo sapiens) (UniProt P07203); test: Primary qHTS Assay for Inhibitors of Recombinant Selenoprotein Glutathione Peroxidase 1 (GPX1) (AID 1845191)
Chain of Glutathione peroxidase 1 (Homo sapiens) (P07203 whole entry, looked up): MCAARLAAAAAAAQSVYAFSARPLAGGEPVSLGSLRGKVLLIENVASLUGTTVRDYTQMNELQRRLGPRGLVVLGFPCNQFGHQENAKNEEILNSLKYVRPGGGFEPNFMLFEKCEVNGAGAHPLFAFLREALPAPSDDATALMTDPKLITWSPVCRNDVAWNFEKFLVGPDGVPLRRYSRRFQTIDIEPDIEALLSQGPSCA
Procedure, shortened: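 GPX1 10 nM, GR 100 nM, GSH 1 mM, NADPH 0.5 mM, CHP 0.5 mM (final). 30-min cpd preincubation, RT. Ex340/Em450 read t=0, t=15 min.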

[2] = target: Phospholipid hydroperoxide glutathione peroxidase GPX4 (Homo sapiens) (UniProt P36969); test: Primary qHTS Assay for Inhibitors of Recombinant Selenoprotein Glutathione Peroxidase 4 (GPX4) (AID 1845192)
Chain of Phospholipid hydroperoxide glutathione peroxidase GPX4 (Homo sapiens) (P36969 whole entry, looked up): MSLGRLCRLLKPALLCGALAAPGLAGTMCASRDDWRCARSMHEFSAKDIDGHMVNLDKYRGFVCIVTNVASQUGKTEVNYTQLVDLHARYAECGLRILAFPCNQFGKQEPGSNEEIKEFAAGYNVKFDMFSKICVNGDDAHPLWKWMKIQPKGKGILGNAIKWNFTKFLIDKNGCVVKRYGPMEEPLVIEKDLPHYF
Procedure, shortened: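 qHTS, GR-coupled: GPX4 200 nM + cpd 30 min RT → GSH 1 mM, NADPH 0.5 mM, GR 100 nM → CHP 0.5 mM start; fluor 340/450 at t0 and t15 min; no-enzyme wells as control.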
Further: nearly all actives have a fitted effect of over 65% in size.

Row | Compound | Potency [1] | Potency [2]
1 | NC[C@H]1O[C@@H](n2cnc3c(N)ncnc32)[C@H](O)[C@@H]1O | inactive | inactive
2 | CC[C@@H](C)[C@H]1O[C@]2(CC[C@H]1C)C[C@@H]1C[C@@H](CC=C(C)[C@@H](O[C@H]3C[C@H](OC)[C@@H](O[C@H]4C[C@H](OC)[C@@H](O)[C@H](C)O4)[C@H](C)O3)[C@@H](C)C=CC=C3CO[C@@H]4[C@H](O)C(C)=C[C@@H](C(=O)O1)[C@]34O)O2 | inactive | inactive
3 | CN1CCc2cccc3c2C1Cc1ccc(O)c(O)c1-3 (centres undefined) | inactive | inactive
4 | NCC1OC(O[C@H]2[C@H](O)[C@@H](OC3C(O)C(N)CC(N)C3OC3OC(CO)C(O)C(O)C3N)O[C@@H]2CO)C(N)C(O)C1O (some centres undefined) | inactive | inactive
5 | CCCCCCCC/C=C\CCCCCCCC(=O)NCCO | inactive | inactive
6 | COc1cccc(OC)c1OCCNCC1COc2ccccc2O1 (centres undefined) | inactive | inactive
7 | O=[N+]([O-])c1ccc(CSc2ncnc3c2ncn3[C@@H]2O[C@H](CO)[C@@H](O)[C@H]2O)cc1 | inactive | inactive
8 | CC(=O)/C=C1\C(=O)N(C)c2ccccc21 | inactive | inactive
9 | O=c1[nH]c2cc([N+](=O)[O-])c([N+](=O)[O-])cc2[nH]c1=O | inactive | inactive
10 | Brc1c(Br)c(Br)c2n[nH]nc2c1Br | inactive | inactive
11 | COc1cccc(C(=O)NCCN2CCN(c3ccc(Cl)cc3)CC2)c1 | inactive | inactive
12 | CN1C2CC(OC(=O)[C@H](CO)c3ccccc3)CC1C1OC12 (some centres undefined) | inactive | inactive
13 | CC(C)c1cccc(C(C)C)c1N1C(=O)c2ccc(O)cc2C1=O | inactive | inactive
14 | CC(=O)SCC[N+](C)(C)C | inactive | inactive
15 | CC12C(=O)OC(=O)C1(C)C1CCC2O1 (centres undefined) | inactive | inactive
16 | S=C(S)OC1CC2CC1C1CCCC21 (centres undefined) | inactive | inactive

Row | Compound | Potency [1] | Potency [2]
17 | Cc1cc(NC(=O)Nc2ccc3c(ccn3C)c2)sn1 | inactive | inactive
18 | CCC(CO)Nc1nc(NCc2ccccc2)c2ncn(C(C)C)c2n1 (centres undefined) | inactive | inactive
19 | CC(C(=O)O)c1ccc(C(=O)c2ccccc2)s1 (centres undefined) | inactive | inactive
20 | c1cnc2c(c1)ccc1cccnc12 | inactive | inactive
21 | N#C/C(=C\c1ccc(O)c(O)c1)C(=O)c1ccc(O)c(O)c1 | inactive | inactive
22 | Cc1ccc(S(=O)(=O)/C=C/C#N)cc1 | inactive | inactive
23 | N[C@@H](CC(=O)O)C(=O)O | inactive | inactive
24 | CN(C)[C@@H]1C(=O)C(C(=O)NCN2CCCC2)=C(O)[C@@]2(O)C(=O)C3=C(O)c4c(O)cccc4[C@@](C)(O)C3C[C@@H]12 (some centres undefined) | inactive | inactive
25 | NCCCCCCCCCCN | inactive | inactive
26 | CNC(=O)[C@H]1O[C@@H](n2cnc3c(NCc4ccc(N)cc4)ncnc32)[C@H](O)[C@@H]1O | inactive | inactive
27 | COc1ccc(NC(=O)/C=C/c2ccc(Cl)cc2)cc1 | inactive | inactive
28 | OC[C@H]1O[C@@H](n2cnc3c(NC4CCCC4)ncnc32)[C@H](O)[C@@H]1O | inactive | inactive
29 | COc1cc(C(O)CO)ccc1OS(=O)(=O)O (centres undefined) | inactive | inactive
30 | CC1CN(S(=O)(=O)c2cccc3cnccc23)CCN1 (centres undefined) | inactive | inactive
31 | Cc1ccc(O)c(N=Nc2ccccc2)n1 | inactive | inactive
32 | NCCCCC(=O)O | inactive | inactive
